Some test systems named below: SR leukemia; RPMI-8226 leukemia; OVCAR-8 ovarian; OVCAR-5 ovarian; OVCAR-4 ovarian; SK-OV-3 ovarian; IGROV1 ovarian; OVCAR-3 ovarian; HS 578T breast; NCI/ADR-RES ovarian; T-47D breast; BT-549 breast; MDA-MB-435 melanoma; SW-620 colon; MCF7 breast; HCT-116 colon; HCC-2998 colon; KM12 colon; MDA-MB-468 breast.
What all share (assay): NCI-60 one-dose screen, 48 h (100 = growth as untreated, 0 = no growth, -100 = all killed)
What all share (conditions): 10 µM unless noted

Several values for one entry are separate records, joined by “and”; a condition that tells them apart may be missing. Equal values may be shown once. Compounds without any hit were thinned out: in the full panel of roughly 83,000, 20% have a hit.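 Step 1: grow cells in 96-well plates. Step 2: add test compound at a single concentration. Step 3: incubate 48 h. Step 4: record percent growth.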 A number with no mark means an inactive call. Activity calls are given as the source filed them. The calls were made as follows: active = growth percent below 10; inactive = the rest.

As to `COc1cc(/C=C/C(=O)c2ccc(C)cc2)ccc1Oc1nc(Nc2ccc(F)cc2)nc(N(C)C)n1`, the growth in the assay on SR leukemia was 3.88% (active); with RPMI-8226 leukemia it was -1.89% (active); with OVCAR-8 ovarian, 38%; in the assay on OVCAR-5 ovarian, 79.1%; with OVCAR-4 ovarian it was 39.4%; in the assay on SK-OV-3 ovarian, 79.4%. Further, the growth in the assay with IGROV1 ovarian is 57.8%; in the assay with OVCAR-3 ovarian, 52.4%; in the assay on HS 578T breast it was 41.7%; in the assay on NCI/ADR-RES ovarian it was 38.1%; with T-47D breast, 15.4%; with BT-549 breast, -30.1% (active). The growth with MDA-MB-435 melanoma is 53.9%; with SW-620 colon, 6.82% (active); in the assay on MCF7 breast, 11.9%; in the assay with HCT-116 colon it was -80.3% (active); in the assay with HCC-2998 colon, 91.9%; in the assay with KM12 colon it was 65.4%. Moreover, in the assay on MDA-MB-468 breast, the growth was 40.1%.

Turning to `Cc1ccc(C2CC(c3ccc(S(=O)(=O)NCCNc4nc(Nc5ccc(F)cc5)nc(N(C)C)n4)cc3)=Nc3c(N)nc(N)nc3N2)cc1` (centres undefined), the growth in the assay on SR leukemia was -6.57% (active); in the assay with RPMI-8226 leukemia, 6.3% (active); in the assay with OVCAR-8 ovarian, 52%; in the assay with OVCAR-5 ovarian, 92.6%; with OVCAR-4 ovarian, 53.2%; in the assay on SK-OV-3 ovarian, 101%. Moreover, the growth was 69.8% in the assay with IGROV1 ovarian; 67.5% in the assay with OVCAR-3 ovarian; 65.2% with HS 578T breast; 88.9% in the assay with NCI/ADR-RES ovarian; 53% with T-47D breast; 58% with BT-549 breast. Moreover, the growth with MDA-MB-435 melanoma was 55.2%; with SW-620 colon, 54.1%; in the assay with MCF7 breast, 18.7%; in the assay with HCT-116 colon it was 27.2%; in the assay on HCC-2998 colon it was 32.4%; with KM12 colon it was 40.9%.

For the compound `CC1(C)CC[C@]2(C(=O)O)CC[C@]3(C)C(=CCC4[C@@]5(C)C[C@@H](O)[C@@H]6OC(c7ccco7)OC[C@@]6(C)C5CC[C@]43C)C2C1` (some centres undefined), the growth in the assay on SR leukemia is 18.2%; in the assay with RPMI-8226 leukemia it was 15%; in the assay with OVCAR-8 ovarian it was 26.9%; in the assay on OVCAR-5 ovarian it was 65.4%; in the assay on OVCAR-4 ovarian it was 47.9%; in the assay with SK-OV-3 ovarian it was 75.6%. Moreover, the growth is 31.6% with IGROV1 ovarian; 20.5% in the assay with OVCAR-3 ovarian; 31.2% in the assay with HS 578T breast; 35.6% with NCI/ADR-RES ovarian; 46.4% in the assay on T-47D breast; 13.9% in the assay with BT-549 breast. Also, the growth with MDA-MB-435 melanoma is 12.2%; with SW-620 colon, 23.6%; in the assay with MCF7 breast it was 21%; in the assay with HCT-116 colon it was 11.8%; with HCC-2998 colon, 34%; in the assay with KM12 colon it was 17.3%.

Take `COc1ccc(C(=O)/C=C/c2ccc(OCc3ccccc3)c(OC)c2)cc1OC`: the growth with SR leukemia is 8.91% (active); with RPMI-8226 leukemia, 9.53% (active); in the assay with OVCAR-8 ovarian, -1.43% (active); with OVCAR-5 ovarian it was 4.82% (active); with OVCAR-4 ovarian it was 25.6%; in the assay with SK-OV-3 ovarian, 83.5%. Besides, the growth is 23.3% with IGROV1 ovarian; 25.8% in the assay on OVCAR-3 ovarian; 75.5% with HS 578T breast; 19.7% in the assay with NCI/ADR-RES ovarian; 30.4% in the assay on T-47D breast; 12.6% in the assay on BT-549 breast. The growth was 30.9% in the assay on MDA-MB-435 melanoma; 10.4% in the assay on SW-620 colon; 10.5% in the assay with MCF7 breast; 12.3% in the assay on HCT-116 colon; 15.2% in the assay on HCC-2998 colon; 16% in the assay on KM12 colon. Moreover, the growth in the assay on MDA-MB-468 breast was 23.8% and 11.1%.

As to `O=C(N=Nc1c(O)[nH]c2ccc(Cl)cc12)c1ccc2nc(-c3ccccc3)[nH]c2c1`, the growth was 15.3% with SR leukemia; 70.1% with RPMI-8226 leukemia; 20.8% in the assay with OVCAR-8 ovarian; 106% in the assay on OVCAR-5 ovarian; 38.2% with OVCAR-4 ovarian; 91% in the assay with SK-OV-3 ovarian. Further, the growth was 75.4% in the assay on IGROV1 ovarian; 109% in the assay on OVCAR-3 ovarian; 52.3% in the assay on HS 578T breast; 90% in the assay with NCI/ADR-RES ovarian; 30.1% in the assay on T-47D breast; 109% with BT-549 breast. Besides, the growth is 79.7% with MDA-MB-435 melanoma; 17.8% with SW-620 colon; 4.1% (active) with MCF7 breast; 59.4% in the assay on HCT-116 colon; 10.3% in the assay on HCC-2998 colon; 91.2% in the assay with KM12 colon.

Consider `O=S(=O)(Nc1cccc(-n2cnc3cc(-c4ccc(O)cc4)ccc32)c1)C1CC1`, for which the growth was 13.2% in the assay on SR leukemia; 23.9% in the assay with RPMI-8226 leukemia; 19.8% in the assay on OVCAR-8 ovarian; 47.1% in the assay with OVCAR-5 ovarian; 48.3% in the assay on OVCAR-4 ovarian; 35.6% in the assay with SK-OV-3 ovarian. In addition, the growth in the assay with IGROV1 ovarian is 35.3%; in the assay with OVCAR-3 ovarian, 2.82% (active); with HS 578T breast it was -20.1% (active); with NCI/ADR-RES ovarian, 25.1%; in the assay with T-47D breast it was 27.3%; in the assay on BT-549 breast, 14.3%. Also, the growth in the assay on MDA-MB-435 melanoma is -21.3% (active); in the assay with SW-620 colon, 31.1%; with MCF7 breast it was 21.8%; in the assay on HCT-116 colon it was 13.4%; in the assay with HCC-2998 colon it was 40.8%; in the assay with KM12 colon, 6.07% (active). Moreover, the growth in the assay on MDA-MB-468 breast was 3.78% (active).

Regarding `CCN(CC)c1ccc(/C=N/Nc2nc(-c3ccc(C)cc3)cs2)c(O)c1`, the growth is 92.9% in the assay with SR leukemia; 74.3% in the assay with RPMI-8226 leukemia; 86.8% in the assay with OVCAR-8 ovarian; 93.2% in the assay with OVCAR-5 ovarian; 89.7% in the assay with OVCAR-4 ovarian; 108% in the assay with SK-OV-3 ovarian. The growth with IGROV1 ovarian is 96.3%; with OVCAR-3 ovarian, 92.1%; with HS 578T breast, 108%; with NCI/ADR-RES ovarian it was 92.5%; in the assay on T-47D breast it was 68.7%; with BT-549 breast, 71.9%. For the same compound, the growth with MDA-MB-435 melanoma is 96.7%; with SW-620 colon, 99.1%; in the assay on MCF7 breast, 67.8%; in the assay on HCT-116 colon it was 72.9%; with HCC-2998 colon, 106%; with KM12 colon, 94.6%. In the assay with MDA-MB-468 breast, the growth was 66.7%.

`Cc1ccc(S(=O)(=O)c2nc(S(=O)(=O)c3ccc(C)cc3)c(Cl)s2)cc1`: the growth in the assay on SR leukemia was 3.18% (active); with RPMI-8226 leukemia it was -32.7% (active); in the assay on OVCAR-8 ovarian it was 9.84% (active); in the assay with OVCAR-5 ovarian, 31.6%; with OVCAR-4 ovarian it was -26.1% (active); in the assay on SK-OV-3 ovarian, 133%. Also, the growth was 44.8% in the assay with IGROV1 ovarian; -87.5% (active) with OVCAR-3 ovarian; 86.5% in the assay on HS 578T breast; 29.5% in the assay with NCI/ADR-RES ovarian; -24.6% (active) in the assay on T-47D breast; 26.3% in the assay with BT-549 breast. For the same compound, the growth with MDA-MB-435 melanoma was 50.5%; in the assay on SW-620 colon it was -63.1% (active); in the assay on MCF7 breast, -57.1% (active); in the assay on HCT-116 colon it was -46.2% (active); in the assay with HCC-2998 colon, 58.8%; in the assay on KM12 colon, 23.9%. Besides, the growth in the assay on MDA-MB-468 breast was -78.8% (active).

The values are drawn from PubChem BioAssay (NCI).
